# According to the supplement of paper PMC11732987, “Enantioselective OTUD7B fragment discovery through chemoproteomics screening and high-throughput optimisation” (Communications Chemistry, 2025):
# Unmarked numbers belong to inactive results.
# Legend:
# Experiment in all cases: log2 ratio of Biotin-Ahx-Ub-VS probe labelling (fragment/DMSO); higher = less target engagement (more negative = stronger competition), active = hit call of the paper (q ≤ 0.05, log2 ratio ≤ -1)
# Conditions in all cases: compound concentration: 200 uM; treatment time: 3 h
# OTUD6B = biological target: T1, OTUD6B (UniProt Q8N6M0)
# T1 sequence (whole entry): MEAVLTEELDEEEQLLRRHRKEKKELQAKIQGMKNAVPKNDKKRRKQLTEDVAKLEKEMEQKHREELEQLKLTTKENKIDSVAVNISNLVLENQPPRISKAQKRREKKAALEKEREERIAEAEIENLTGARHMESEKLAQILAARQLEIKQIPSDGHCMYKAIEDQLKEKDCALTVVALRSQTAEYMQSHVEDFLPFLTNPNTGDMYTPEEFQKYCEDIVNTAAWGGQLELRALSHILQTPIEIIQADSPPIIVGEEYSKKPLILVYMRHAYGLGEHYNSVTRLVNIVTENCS
# In short: (§1)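 Fragment (200 µM) or vehicle was incubated for 3 h with triplicate HEK293T lysate samples of 495 µg, which were then treated with Biotin-Ahx-Ub-VS at 0.5 µM final for 1 h. Labelled DUBs were enriched on NeutrAvidin, digested with LysC and trypsin, and analysed by diaPASEF LC-MS/MS. Values are average log2 fragment/vehicle ratios from an unpaired t-test on global-median-normalised Spectronaut label-free quantities, using proteins with ≥2 unique peptides.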
# OTUD7B = biological target: T2, OTUD7B (UniProt Q6GQQ9)
# T2 sequence (whole entry): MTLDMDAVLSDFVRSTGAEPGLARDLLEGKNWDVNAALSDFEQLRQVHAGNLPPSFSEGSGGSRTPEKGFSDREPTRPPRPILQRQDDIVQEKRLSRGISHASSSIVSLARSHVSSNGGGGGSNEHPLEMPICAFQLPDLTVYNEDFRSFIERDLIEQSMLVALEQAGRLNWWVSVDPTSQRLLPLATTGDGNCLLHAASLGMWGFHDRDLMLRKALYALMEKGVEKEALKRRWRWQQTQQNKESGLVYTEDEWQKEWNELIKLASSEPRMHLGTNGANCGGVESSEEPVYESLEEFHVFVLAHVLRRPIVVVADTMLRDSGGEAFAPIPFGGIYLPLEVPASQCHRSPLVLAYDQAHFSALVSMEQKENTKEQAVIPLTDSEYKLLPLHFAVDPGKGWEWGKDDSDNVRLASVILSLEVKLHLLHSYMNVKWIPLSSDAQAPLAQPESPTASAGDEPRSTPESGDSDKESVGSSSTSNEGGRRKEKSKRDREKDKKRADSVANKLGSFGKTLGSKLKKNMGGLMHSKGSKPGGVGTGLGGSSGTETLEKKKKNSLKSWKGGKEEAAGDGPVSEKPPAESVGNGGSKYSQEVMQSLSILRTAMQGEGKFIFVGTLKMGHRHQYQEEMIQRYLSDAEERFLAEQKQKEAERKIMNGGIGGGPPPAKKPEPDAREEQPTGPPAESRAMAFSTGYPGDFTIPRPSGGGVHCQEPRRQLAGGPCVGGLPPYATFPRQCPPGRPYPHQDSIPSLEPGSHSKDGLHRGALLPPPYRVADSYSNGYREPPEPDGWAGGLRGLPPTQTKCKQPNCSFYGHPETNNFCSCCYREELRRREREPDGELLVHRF
# In short: as §1
# PRPF8 = PRPF8 (UniProt Q6P2Q9)
# In short: as §1
# PSMD7 = biological target: T3, PSMD7 (UniProt P51665)
# T3 sequence (whole entry): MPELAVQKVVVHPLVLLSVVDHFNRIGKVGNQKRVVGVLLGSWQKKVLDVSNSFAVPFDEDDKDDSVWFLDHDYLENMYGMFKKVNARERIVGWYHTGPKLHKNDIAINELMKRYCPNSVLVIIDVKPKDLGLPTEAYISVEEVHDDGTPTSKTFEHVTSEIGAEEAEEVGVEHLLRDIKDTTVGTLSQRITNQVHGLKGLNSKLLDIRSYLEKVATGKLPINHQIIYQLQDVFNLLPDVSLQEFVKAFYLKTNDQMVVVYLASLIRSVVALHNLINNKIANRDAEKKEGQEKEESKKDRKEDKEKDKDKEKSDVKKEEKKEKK
# In short: as §1
# UCHL1 = UCHL1 (UniProt P09936)
# In short: as §1
# UCHL3 = biological target: T4, UCHL3 (UniProt P15374)
# T4 sequence (whole entry): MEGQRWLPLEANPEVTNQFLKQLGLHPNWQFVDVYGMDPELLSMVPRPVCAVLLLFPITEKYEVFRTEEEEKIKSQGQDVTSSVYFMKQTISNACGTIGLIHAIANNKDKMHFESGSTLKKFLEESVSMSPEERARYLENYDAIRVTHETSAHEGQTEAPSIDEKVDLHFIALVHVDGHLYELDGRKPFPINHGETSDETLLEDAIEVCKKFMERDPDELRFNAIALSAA
# In short: as §1
# UCHL5 = biological target: T5, UCHL5 (UniProt Q9Y5K5)
# T5 sequence (whole entry): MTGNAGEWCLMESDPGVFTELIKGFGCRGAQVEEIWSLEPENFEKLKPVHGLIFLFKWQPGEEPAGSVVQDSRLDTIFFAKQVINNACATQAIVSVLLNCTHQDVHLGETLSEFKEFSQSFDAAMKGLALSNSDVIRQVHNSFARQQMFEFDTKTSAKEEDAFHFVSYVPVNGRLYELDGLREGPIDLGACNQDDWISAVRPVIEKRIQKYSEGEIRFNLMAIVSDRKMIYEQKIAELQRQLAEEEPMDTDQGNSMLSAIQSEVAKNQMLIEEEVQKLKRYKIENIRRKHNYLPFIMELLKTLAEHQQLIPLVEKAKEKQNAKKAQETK
# In short: as §1
# USP10 = USP10 (UniProt Q14694)
# In short: as §1
# USP15 = biological target: T6, USP15 (UniProt Q9Y4E8)
# T6 sequence (whole entry): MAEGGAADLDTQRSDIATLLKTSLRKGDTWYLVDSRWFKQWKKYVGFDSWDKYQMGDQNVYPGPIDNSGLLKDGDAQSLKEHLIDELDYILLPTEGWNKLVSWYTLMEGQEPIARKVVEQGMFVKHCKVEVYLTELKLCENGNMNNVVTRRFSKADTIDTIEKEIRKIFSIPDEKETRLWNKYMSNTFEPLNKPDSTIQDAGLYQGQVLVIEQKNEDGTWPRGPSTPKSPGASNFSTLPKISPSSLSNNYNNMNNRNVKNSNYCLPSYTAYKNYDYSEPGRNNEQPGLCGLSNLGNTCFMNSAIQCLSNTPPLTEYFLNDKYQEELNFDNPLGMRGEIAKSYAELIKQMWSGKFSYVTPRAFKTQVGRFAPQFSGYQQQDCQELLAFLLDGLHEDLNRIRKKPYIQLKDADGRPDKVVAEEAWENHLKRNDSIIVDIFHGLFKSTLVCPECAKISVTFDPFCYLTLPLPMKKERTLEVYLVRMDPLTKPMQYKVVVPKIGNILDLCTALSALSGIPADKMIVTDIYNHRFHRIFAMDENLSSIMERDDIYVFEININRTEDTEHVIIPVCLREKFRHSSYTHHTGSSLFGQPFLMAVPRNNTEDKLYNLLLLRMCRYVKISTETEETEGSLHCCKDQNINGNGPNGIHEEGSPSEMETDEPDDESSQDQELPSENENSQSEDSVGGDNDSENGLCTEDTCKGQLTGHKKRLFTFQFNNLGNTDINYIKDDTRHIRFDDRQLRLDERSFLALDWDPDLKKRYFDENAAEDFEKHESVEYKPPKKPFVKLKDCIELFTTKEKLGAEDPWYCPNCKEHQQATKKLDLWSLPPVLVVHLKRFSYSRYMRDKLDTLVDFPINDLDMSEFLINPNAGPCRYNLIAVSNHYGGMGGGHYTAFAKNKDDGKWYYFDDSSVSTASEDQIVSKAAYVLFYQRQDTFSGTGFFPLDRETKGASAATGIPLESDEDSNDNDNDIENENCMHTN
# In short: as §1
# USP16 = USP16 (UniProt Q9Y5T5)
# In short: as §1
# Chain of USP10 (Q14694 whole entry): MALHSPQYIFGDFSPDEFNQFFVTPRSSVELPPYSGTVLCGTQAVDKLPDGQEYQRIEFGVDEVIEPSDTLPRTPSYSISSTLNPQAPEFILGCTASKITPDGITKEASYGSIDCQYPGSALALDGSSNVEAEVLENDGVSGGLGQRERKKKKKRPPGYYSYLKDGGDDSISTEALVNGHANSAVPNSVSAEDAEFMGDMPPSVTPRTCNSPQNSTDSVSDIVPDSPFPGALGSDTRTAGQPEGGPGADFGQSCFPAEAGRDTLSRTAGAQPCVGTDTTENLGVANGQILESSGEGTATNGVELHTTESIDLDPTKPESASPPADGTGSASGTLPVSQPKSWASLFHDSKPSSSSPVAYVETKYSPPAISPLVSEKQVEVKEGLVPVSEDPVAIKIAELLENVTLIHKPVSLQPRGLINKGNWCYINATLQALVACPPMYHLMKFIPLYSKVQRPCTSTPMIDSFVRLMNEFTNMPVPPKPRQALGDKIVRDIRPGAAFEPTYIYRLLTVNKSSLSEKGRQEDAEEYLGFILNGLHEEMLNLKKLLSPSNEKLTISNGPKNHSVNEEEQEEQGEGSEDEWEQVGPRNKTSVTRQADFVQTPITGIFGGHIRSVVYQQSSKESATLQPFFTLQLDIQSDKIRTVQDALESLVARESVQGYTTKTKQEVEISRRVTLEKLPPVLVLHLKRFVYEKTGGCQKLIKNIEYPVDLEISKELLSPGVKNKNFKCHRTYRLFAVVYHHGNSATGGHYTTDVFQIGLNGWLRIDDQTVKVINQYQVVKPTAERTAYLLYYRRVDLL
# Chain of USP16 (Q9Y5T5 whole entry, looked up): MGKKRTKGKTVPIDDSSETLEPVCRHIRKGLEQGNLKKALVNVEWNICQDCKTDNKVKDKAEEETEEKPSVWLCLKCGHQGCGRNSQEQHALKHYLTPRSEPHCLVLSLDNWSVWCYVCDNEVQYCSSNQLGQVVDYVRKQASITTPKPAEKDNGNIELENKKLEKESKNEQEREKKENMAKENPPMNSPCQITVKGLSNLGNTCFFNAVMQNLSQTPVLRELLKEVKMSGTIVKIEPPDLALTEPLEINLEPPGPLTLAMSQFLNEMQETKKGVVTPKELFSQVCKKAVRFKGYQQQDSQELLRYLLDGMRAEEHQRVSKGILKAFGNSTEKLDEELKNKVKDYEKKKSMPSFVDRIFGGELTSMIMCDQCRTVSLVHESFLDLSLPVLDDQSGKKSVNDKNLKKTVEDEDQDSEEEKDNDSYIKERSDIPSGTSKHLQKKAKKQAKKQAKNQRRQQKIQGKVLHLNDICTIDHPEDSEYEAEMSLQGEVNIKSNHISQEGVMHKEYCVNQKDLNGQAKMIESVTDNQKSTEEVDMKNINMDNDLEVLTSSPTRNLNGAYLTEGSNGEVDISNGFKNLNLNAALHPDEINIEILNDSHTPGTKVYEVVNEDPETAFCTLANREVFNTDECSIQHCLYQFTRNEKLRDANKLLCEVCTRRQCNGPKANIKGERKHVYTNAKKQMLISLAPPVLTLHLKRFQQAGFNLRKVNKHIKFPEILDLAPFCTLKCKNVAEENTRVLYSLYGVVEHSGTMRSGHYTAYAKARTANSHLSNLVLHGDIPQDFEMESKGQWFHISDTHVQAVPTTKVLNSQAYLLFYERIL
# Chain of UCHL1 (P09936 whole entry, looked up): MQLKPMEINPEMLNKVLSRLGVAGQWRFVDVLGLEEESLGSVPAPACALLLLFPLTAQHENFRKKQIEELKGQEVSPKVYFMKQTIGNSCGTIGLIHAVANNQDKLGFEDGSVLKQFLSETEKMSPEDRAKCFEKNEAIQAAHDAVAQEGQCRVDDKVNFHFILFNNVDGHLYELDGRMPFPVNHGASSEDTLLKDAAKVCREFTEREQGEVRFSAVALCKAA
structure (smiles),measurement,setting,value
O=C(CCl)NCCc1ccc(F)cc1,log2 ratio of Biotin-Ahx-Ub-VS probe labelling,OTUD6B,0.0481
same,log2 ratio of Biotin-Ahx-Ub-VS probe labelling,OTUD7B,-0.435
same,log2 ratio of Biotin-Ahx-Ub-VS probe labelling,PRPF8,-0.0623
same,log2 ratio of Biotin-Ahx-Ub-VS probe labelling,PSMD7,0.0236
same,log2 ratio of Biotin-Ahx-Ub-VS probe labelling,UCHL1,-1.09 (active)
same,log2 ratio of Biotin-Ahx-Ub-VS probe labelling,UCHL3,0.132
same,log2 ratio of Biotin-Ahx-Ub-VS probe labelling,UCHL5,-0.0307
same,log2 ratio of Biotin-Ahx-Ub-VS probe labelling,USP10,-0.0913
same,log2 ratio of Biotin-Ahx-Ub-VS probe labelling,USP15,-0.0724
same,log2 ratio of Biotin-Ahx-Ub-VS probe labelling,USP16,0.107
